68 molecules from PubChem BioAssay AID624273 (Broad Institute, 2012) can be followed below.

Screen size: about 1,000 compounds; about 230 (23%) were called active. Inconclusive results (about 1%) are left out. How the calls were made is not given here. This is one part of the list. A call without a number means that no potency is given here. Potency and affinity values are given separately.

In this test the target is Long-chain-fatty-acid--AMP ligase FadD28 (Mycobacterium tuberculosis (strain ATCC 25618 / H37Rv)) (UniProt P9WQ59). As to the kind of experiment: inhibitors of FadD28 bisubstrate probe binding, dose response, biochemical, fluorescence polarization, cherry-pick (AID 624273). The settings on record: series mostly up to 50 µM. (In general: Fluorescence polarisation rises when a labelled molecule tumbles more slowly, as on binding a larger partner.)
Sequence of Long-chain-fatty-acid--AMP ligase FadD28 (Mycobacterium tuberculosis (strain ATCC 25618 / H37Rv)) (P9WQ59 whole entry, looked up): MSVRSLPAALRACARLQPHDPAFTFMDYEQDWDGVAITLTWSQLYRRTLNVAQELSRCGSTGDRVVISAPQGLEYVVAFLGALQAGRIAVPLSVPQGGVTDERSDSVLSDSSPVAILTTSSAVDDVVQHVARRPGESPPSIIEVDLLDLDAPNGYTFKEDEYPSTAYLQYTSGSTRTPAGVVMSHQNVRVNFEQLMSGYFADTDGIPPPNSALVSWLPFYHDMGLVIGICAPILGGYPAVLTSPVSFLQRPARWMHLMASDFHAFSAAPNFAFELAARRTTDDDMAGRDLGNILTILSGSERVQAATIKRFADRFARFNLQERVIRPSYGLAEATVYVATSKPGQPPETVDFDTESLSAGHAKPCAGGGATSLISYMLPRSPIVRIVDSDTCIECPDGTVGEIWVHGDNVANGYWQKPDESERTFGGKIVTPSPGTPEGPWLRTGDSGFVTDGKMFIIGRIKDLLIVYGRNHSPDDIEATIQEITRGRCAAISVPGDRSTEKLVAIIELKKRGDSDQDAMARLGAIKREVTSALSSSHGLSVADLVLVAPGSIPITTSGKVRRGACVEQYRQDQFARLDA
`O=C(c1cccc(S(=O)(=O)N2CCN(c3ccccc3)CC2)c1)N1CCCCCCC1`: the molecule was called inactive.

Consider `Cc1ccccc1-c1nnc(-c2cccc3ccccc23)o1`, for which the molecule was called inactive.

Take `COc1ccc(C)cc1NC(=O)CSc1nnc(-c2ccc(Br)cc2)o1`: the result was inactive.

Take `CCc1cccc(NC(=O)COC(=O)/C=C/c2cccs2)c1`: the molecule was called inactive.

Turning to `COc1ccc(C(=O)c2ccsc2N)cc1`, the molecule was classed as inactive.

As for `Cc1ccc(OCCCN2CCOCC2)cc1`, the outcome was inactive.

`Cc1ccc(S(=O)(=O)/N=C2\C=C(Nc3ccc(O)cc3)C(=O)c3ccccc32)cc1`: the outcome was inactive.

As to `O=C(COC(=O)c1ccc(NS(=O)(=O)c2cccs2)cc1O)Nc1nc2ccccc2s1`, the result was inactive.

Regarding `CCc1nnc(NC(=O)CSc2ncnc3c2oc2ccccc23)s1`, the call was inactive.

Regarding `O=C(CSc1nnc(Cc2ccccc2)n1-c1ccccc1)NNC(=O)Cc1ccccc1`, the result was inactive.

As for `O=C(COC(=O)c1cc(S(=O)(=O)Nc2ccccc2Cl)ccc1O)Nc1nc2ccccc2s1`, the call was inactive.

In the case of `O=C(NCC(c1cccs1)N1CCOCC1)c1cc2ccccc2oc1=O` (stereo not drawn), the molecule was classed as inactive.

Take `O=c1c2c3c(sc2nc2n1CCC2)CCCC3`: the molecule was called inactive.

Regarding `CCc1cccc2c(C(=O)CN3C(=O)NC(C)(c4cccc5ccccc45)C3=O)c[nH]c12` (stereo not drawn), the call was inactive.

With `CC(C)C(NC(=O)c1ccc2c(c1)OCO2)C(=O)N/N=C/c1cccs1` (stereo not drawn), the result was inactive.

`NC(Cc1ccc(C(F)(F)F)cc1)c1csc(NC(=O)Nc2ccccc2)n1` (stereo not drawn): the result was inactive.

For `Oc1ccc(/C=N/N(Cc2ccccc2)c2ccccc2)c(O)c1O`, the outcome was inactive.

For the molecule `CN=c1scc(-c2ccco2)n1/N=C/c1ccc(O)c(O)c1`, the molecule was classed as inactive.

`Oc1ccccc1/C=N/n1c2ccccc2c2ccccc21`: the result was inactive.

Consider `CCN=c1scc(-c2ccco2)n1/N=C/c1ccc(OC)c(O)c1`, for which the result was inactive.

For the molecule `CCOC(=O)c1c(-c2ccc(C)s2)csc1NC(=O)c1cccs1`, the outcome was inactive.

Take `CCOc1ccccc1NC(=O)CSc1nnc(-c2ccncc2)o1`: the molecule was called inactive.

As to `CCOc1ccc(C(=O)Nc2cc(-c3nc4ccccc4[nH]3)ccc2C)cc1[N+](=O)[O-]`, the molecule was classed as inactive.

As for `CC(C)NCC(=O)Nc1c2c(nc3ccccc13)CCC2`, the outcome was inactive.

On to `O=c1[nH]nc(-c2ccccc2)cc1-c1ccccc1`, for which the outcome was inactive.

Regarding `COc1ccccc1CN1CCCC(C(=O)N2CCCCC2)C1` (stereo not drawn), the molecule was called inactive.

Consider `COc1cccc(/C=N/Nc2nc(C)cc(=O)[nH]2)c1OC`, for which the call was inactive.

In the case of `CCOC(=O)C1=C(C)NC(C)=C(C(=O)OCC)C1c1sccc1C`, the call was inactive.

Consider `COc1cccc(CN(C)C(=S)Nc2ccc(C)c(C)c2)c1`, for which the result was inactive.

As to `CCOc1ccc(-n2c(=O)c3sccc3n(CC(=O)Nc3cccc(OC)c3)c2=O)cc1`, the molecule was called inactive.

Regarding `O=C(Nc1cccc(F)c1)NC1CCCCCCC1`, the result was inactive.

For the molecule `Nc1ccc(NC(=O)NC2CCCCC2)cc1[N+](=O)[O-]`, the outcome was inactive.

With `N=c1n(Cc2ccccc2)c2ccccc2n1CC(O)c1ccco1` (stereo not drawn), the molecule was called inactive.

Regarding `CCn1ncc(NC(=S)NCCc2ccccc2)c1C(N)=O`, the outcome was inactive.

`CC(=O)Nc1ccc(OC(F)(F)C(F)F)c(NC(C)=O)c1`: the result was inactive.

For the molecule `CC(C)CC(=O)Nc1nnc(S(=O)(=O)N(C)c2ccc(Cl)cc2)s1`, the molecule was called inactive.

On to `COc1ccc(/C=N/n2c(SC)nnc(C(C)(C)C)c2=O)cc1OC`, for which the molecule was called inactive.

For `COc1ccc(/C=N/NC(=O)CN(C2=NS(=O)(=O)c3ccccc32)c2ccccc2)cc1OC`, the molecule was classed as inactive.

On to `c1ccc(-c2nnc(N3CCCC3)nc2-c2ccccc2)cc1`, for which the outcome was inactive.

With `CC(O)(c1cccnc1)c1nc(-c2cccc(C(F)(F)F)c2)cs1` (stereo not drawn), the call was inactive.

For `COc1ccc(CC(=O)Nc2nnc(SCc3ccccc3)s2)cc1S(=O)(=O)N1CCOCC1`, the molecule was classed as inactive.

Take `CCN(CC)S(=O)(=O)c1cccc(C(=O)NCCCN2CCOCC2)c1`: the result was inactive.

For `Cc1ccc(C(=O)OCC(=O)c2ccc(Br)cc2)cc1S(=O)(=O)N1CCOCC1`, the outcome was inactive.

As for `O=C(NCCc1c[nH]c2ccccc12)/C(=C/c1ccco1)NC(=O)c1ccco1`, the molecule was called inactive.

Take `O=C(COC(=O)c1ccc(Cl)c(S(=O)(=O)N2CCCCCC2)c1)Nc1ccccc1`: the outcome was inactive.

As to `COc1ccc(CCNC(=O)c2ccc(Cl)c(S(=O)(=O)N(C)c3ccccc3)c2)cc1`, the molecule was called inactive.

`Cc1oc(/C=N/NS(=O)(=O)c2ccccc2)cc1Br`: the result was inactive.

In the case of `Cc1sc(-n2c(C)cc(/C=C3\SC(=S)NC3=O)c2C)c(C#N)c1C`, the outcome was inactive.

Consider `O=C1C2ON(c3ccccc3)C(c3ccccn3)C2C(=O)N1c1ccc(Br)cc1` (stereo not drawn), for which the result was inactive.

Take `Cn1nnnc1NCc1cccc(Cl)c1`: the molecule was classed as inactive.

In the case of `Cc1nnc(NC(=O)c2sc3nc(-c4cccs4)cc(C(F)(F)F)c3c2N)s1`, the molecule was called inactive.

Consider `O=C(Cn1cnc2c(oc3nc4c(cc32)CCCC4)c1=O)Nc1cccc(Cl)c1`, for which the result was inactive.

Take `COc1ccccc1NC(=O)CSCC(=O)N1c2ccccc2CCc2ccccc21`: the molecule was called inactive.

With `N#Cc1ccccc1NC(=O)c1cc(=O)c2ccccc2o1`, the outcome was inactive.

For `NC(Cc1ccc(Cl)cc1)c1csc(NC(=O)Nc2ccccc2)n1` (stereo not drawn), the call was inactive.

Turning to `Nc1ccc(C(CC(=O)O)n2cccc2)cc1` (stereo not drawn), the molecule was classed as inactive.

With `Cc1ccc(Cn2nnc3c(=O)[nH]c(C4CCN(S(=O)(=O)Cc5ccccc5)CC4)nc32)cc1`, the result was inactive.

As for `COc1cc(/C=C2/C(=O)NN(c3cccc(Cl)c3)C2=O)cc(OC)c1O`, the call was inactive.

For `COc1cc(/C=C2/C(=O)NN(c3ccc(Cl)cc3)C2=O)ccc1OC(=O)c1ccco1`, the outcome was inactive.

Take `Cc1ccc(OCC(=O)NCCS(=O)(=O)N2CCN(c3ccccc3)CC2)cc1`: the result was inactive.

For the molecule `COc1ccc(S(=O)(=O)N2CCCCC2)cc1NC(=O)CN1CCN(C(C)=O)CC1`, the call was inactive.

As for `CCC(=O)c1ccc(OCC(=O)Nc2cccc(S(=O)(=O)N3CCCCCC3)c2)cc1`, the outcome was inactive.

For `Cc1cccc(NC(=O)c2cccc(S(=O)(=O)N3CCc4ccccc4C3)c2)n1`, the result was inactive.

With `CCc1cccc(NC(=O)Cn2c(=O)oc3cc(S(=O)(=O)N4CCOCC4)ccc32)c1`, the molecule was called inactive.

`CN(CC(=O)N1CCc2ccccc21)S(=O)(=O)c1cccc2cccnc12`: the result was inactive.

`Cc1ccc(S(=O)(=O)N(C)C)cc1NC(=O)C(C)[N+]12CCN(CC1)CC2` (stereo not drawn): the molecule was called inactive.

For the molecule `CC1CCCN(Cc2c(O)ccc3c(=O)c(-c4nc5ccccc5s4)c(N)oc23)C1` (stereo not drawn), the molecule was classed as inactive.

Take `CN1C(=O)C2C=CC1C1C(=O)N(c3ccccc3)C(=O)C21` (stereo not drawn): the molecule was classed as inactive.
